Measured values from PubChem BioAssay AID489025 (Southern Research Specialized Biocontainment Screening …, 2010).
The campaign covered roughly 2,300 compounds. About 790 (34%) were called active. How the calls were made is not given here. This is one part of the list. Results with a measured potency or affinity are listed apart.

Test: THP-1 cell cytotoxicity, dose response, cytotoxicity control for non-replicating M. tuberculosis project (AID 489025)
Conditions: THP-1 cell viability; series mostly up to 40 µM

Structure (SMILES) | outcome
CCOC(=O)c1cc(-c2csc(COc3ccccc3Cl)n2)on1 | inactive
COCCOC(=O)c1c(C)oc2ccc(OC(=O)c3ccco3)cc12 | inactive
CC(=O)N1CCN(C(=O)CC2OC(=O)c3ccccc32)CC1 (centres undefined) | inactive
COCCn1c(C)cc(C(=O)COC(=O)c2ccc(Br)o2)c1C | inactive
CCCN1C(=O)SC(CC(=O)Nc2ccccc2)C1=O (centres undefined) | inactive
Nc1nnc(Sc2ncccc2[N+](=O)[O-])s1 | inactive
CNc1nnc(Sc2ncccc2[N+](=O)[O-])s1 | inactive
COc1ccc(OCCSc2nnc(Cc3cccc4ccccc34)n2N)cc1 | inactive
O=C(c1ccccc1)n1c(=O)c(F)cn(COCCBr)c1=O | inactive
O=C(Cn1cc([N+](=O)[O-])nc1[N+](=O)[O-])N1CCN(c2ccccc2)CC1 | inactive
CCOC(=O)C(Nc1ccc2ccccc2c1)C(=O)OCC | inactive
Cc1nnc(NC(=O)c2ccc3ccccc3c2)o1 | inactive
COc1cccc(NC(=O)c2cc3ccccc3oc2=O)c1 | inactive
O=c1oc2ccccc2c2c1nc(C(F)(F)F)n2-c1ccccc1 | inactive
COC(=O)CN(C#N)c1nc(SC)nc(N(C)C)n1 | inactive
Cc1ccc(N2NC(=O)/C(=C/C=C/c3ccco3)C2=O)cc1C | inactive
O=C(NC(=S)Nn1cnc2c(cnn2-c2ccccc2)c1=O)c1ccccc1 | inactive
CCOC(=O)Cn1c2ccc(F)cc2c2nc(C)sc21 | inactive
Cc1nnc(N/N=C/c2ccc(Br)cc2)n1N | inactive
Cc1ccccc1OCC(=O)OCC(=O)c1ccc[nH]1 | inactive
CC1(CCc2ccc3c(c2)OCO3)NC(=O)c2ccccc2N1 (centres undefined) | inactive
O=C(COc1ccc(Br)cc1)N/N=C1/SCC(=O)N1Cc1ccco1 | inactive
CCc1nnc(N/N=C/c2c(F)cccc2Cl)n1N | inactive
Cc1ccsc1/C=N/NC(=O)c1ccncc1 | inactive

Structure (SMILES) | outcome
O=C(N/N=C1\CCCc2c1[nH]c1ccc(Cl)cc21)c1ccncc1 | inactive
COc1ccc(C(C)=O)cc1COC(=O)c1ccc2ccccc2n1 | inactive
c1nc2n(n1)C1=C(CCCC1)C1(CCCCC1)N2 | inactive
CCOc1ccc(NC(=O)c2nnn(CC(=O)Nc3ccccc3OC)c2N)cc1 | inactive
CCOC(=O)c1ccc(NC(=O)NS(=O)(=O)c2ccc(C)cc2)cc1 | inactive
CN(C)S(=O)(=O)c1ccc(C(=O)Oc2ccccc2)cc1 | inactive
Cc1ccc(NC(=O)CN(C)CC(=O)Nc2ccc(F)c(Cl)c2)cc1 | inactive
CC1CCN(S(=O)(=O)c2cccc(C(=O)Oc3ccc([N+](=O)[O-])cc3)c2)CC1 | inactive
CC(C)C(=O)Nc1cccc(-c2nc3ccccc3c(=O)o2)c1 | inactive
CCOC(=O)Cn1c(C)c(Br)c(=O)c2cccc(C)c21 | inactive
CN(C)Cc1ccccc1Sc1ccc(Br)cc1 | inactive
FC(F)(F)c1nc(SCc2ccc(Cl)cc2Cl)n[nH]1 | inactive
O=C(CN1CCCCC1)Nc1nnc(-c2ccc([N+](=O)[O-])cc2)s1 | inactive
COC(=O)COc1ccc(S(=O)(=O)N2CCN(c3ccccc3F)CC2)cc1 | inactive
O=[N+]([O-])c1ccc(CN2CCN(c3ccccc3Cl)CC2)o1 | inactive
Cc1ccccc1N1CCN(Cc2ccc([N+](=O)[O-])o2)CC1 | inactive
Cc1cc2cc(CNC(=O)C3CCCC3)ccc2n1C | inactive
O=C(CN1CCN(c2ccccc2)CC1)Nc1nnc(-c2ccccc2)s1 | inactive
O=C(Oc1ccccc1)c1ccc(COC(=O)c2cnccn2)cc1 | inactive
Cc1ccc(CNC(=O)c2cnccn2)cc1 | inactive
COc1ccccc1C1=Nn2c(nnc2C2CCCCC2)SC1 | inactive
O=C(Nc1ccc(Cl)cn1)C1COc2ccccc2O1 (centres undefined) | inactive
O=c1oc(-c2cccs2)nc2c1cnn2-c1ccccc1 | inactive
Cc1ccccc1Cn1cc(NC(=O)c2noc(C(C)C)c2[N+](=O)[O-])cn1 | inactive

Structure (SMILES) | outcome
COc1ccc(CN=C(C#N)C2=C(O)c3ccccc3C2=O)cc1 | inactive
CC(C)CN1C(=O)CC(Sc2ccccc2C(=O)O)C1=O (centres undefined) | inactive
CC(=O)c1c(C)n(C)c2ccc(OC(=O)c3ccco3)cc12 | inactive
Cc1ccc(NC(=O)CCSc2nnc(Cc3ccccc3)o2)cc1 | inactive
O=C(NCc1ccccc1CN1CCCC1)c1cc2ccccc2o1 | inactive
Oc1ccc(Cl)cc1CNCc1ccc(F)cc1 | inactive
Brc1ccc(-c2ccc(CNCc3ccccn3)o2)cc1 | inactive
O=c1cc(C(F)(F)F)[nH]c2c(C(F)(F)F)cccc12 | inactive
CN(C)CCN1C(=O)c2oc3ccccc3c(=O)c2C1c1cccc(Br)c1 (centres undefined) | inactive
O=C(c1cc2ccccc2o1)N1CCN(Cc2ccccc2)CC1 | inactive
O=C1CCC(=O)N1CNc1ccc(Oc2ccccc2)cc1 | inactive
O=C(Nc1sc2c(c1C(=O)O)CCCC2)c1ccc(F)cc1 | inactive
COC(=O)CCC(=O)Nc1sc(Cc2ccccc2)c(C)c1C(N)=O | inactive
O=C(c1ccc([N+](=O)[O-])o1)N1CCc2ccccc2C1 | inactive
O=C(CCSc1nnc(-c2ccncc2)o1)Nc1ccc(Cl)cc1 | inactive
CC1(C)CC(=O)c2cc(C(=O)NNc3ccccc3)c(=O)n(-c3ccccc3)c2C1 | inactive
Cc1c(Cl)cccc1-c1ccc(CNCc2ccccn2)o1 | inactive
CC(C)(C)CC(=O)NC(=S)NCc1ccco1 | inactive
O=C(c1cc(F)ccc1F)C1CCCN(Cc2ccc3nonc3c2)C1 (centres undefined) | inactive
COCc1[nH]nc2c1C(c1sccc1C)C(C#N)=C(N)O2 (centres undefined) | inactive
CCOC(=O)N1CCC(N2CCCC(C(=O)c3ccc4cc(OC)ccc4c3)C2)CC1 (centres undefined) | inactive
CCOC(=O)CNCCC(=O)c1ccc(Br)cc1 | inactive
O=C(Nc1nccs1)c1ccc2ccccc2c1 | inactive
O=C(NCc1cccs1)c1ccc([N+](=O)[O-])cc1 | inactive

Structure (SMILES) | outcome
CCOC(=O)c1cc(-c2csc(COc3ccc(Cl)cc3)n2)on1 | inactive
CC(C)CCC1=NN(C(=O)c2ccco2)C(O)(C(F)(F)F)C1 (centres undefined) | inactive
Cc1cc(C(=O)NNc2ccc(Cl)cc2)no1 | inactive
O=C(NC(=S)NCCc1ccccc1)c1ccccc1 | inactive
O=C(OCc1ccccn1)c1ccc(COc2ccccc2Cl)o1 | inactive
Cc1n[nH]c(C)c1CCNC(=O)C1CCC(=O)N(Cc2ccccc2F)C1 (centres undefined) | inactive
C=CCn1c(NC(=O)c2ccccc2)nc2ccccc21 | inactive
O=C(Nc1ccc(Cl)cc1)C1CCCC1 | inactive
Cn1c(CNc2ccccc2O)nc2ccccc21 | inactive
O=C(Nc1nc2ccccc2n1CCN1CCCC1)C1CCCCC1 | inactive
CCCCSc1nnc(-c2cc(Br)ccc2N)c(=O)[nH]1 | inactive
O=C(c1ccc(Br)o1)N1CCC(Cc2ccccc2)CC1 | inactive
CN1c2ccsc2/C(=N/Nc2ccccc2)CS1(=O)=O | inactive
CCc1ccc(N2CCN(CCNC(=O)Nc3ccc(OC)cc3)CC2)cc1 | inactive
COC(=O)c1ccc(N2CCN(CCNC(=O)Nc3ccc(OC)cc3)CC2)cc1 | inactive
O=C1Nc2cc(C(=O)NCCCN3CCOCC3)ccc2S/C1=C/c1cccc(Cl)c1 | inactive
O=C1CC(N2CCSCC2)C(=O)N1CCc1ccccc1 (centres undefined) | inactive
CCOC(=O)C(=O)Cc1nc2ccccc2s1 | inactive
Cc1ccc(-c2nnc(COC(=O)c3cccs3)o2)cc1 | inactive
O=C(O)CCCCCN1C(=O)/C(=C\c2ccncc2)SC1=S | inactive
O=C(COc1ccc2ccccc2c1)N1CCCC1 | inactive
O=C(COC(=O)CCN1C(=O)/C(=C\C=C\c2ccccc2)SC1=S)Nc1cc(F)ccc1F | inactive
O=C(NCCN1C(=O)S/C(=C\c2ccccc2F)C1=O)C1CCN(S(=O)(=O)c2cccs2)CC1 | inactive
CCOC(=O)Cn1cc(C#N)c2ccccc21 | inactive

Structure (SMILES) | outcome
CC1CCC/C(=C\Nc2ccc(C(=O)O)c(O)c2)C1=O (centres undefined) | inactive
Cc1cccnc1NC(=O)C1COc2ccccc2O1 (centres undefined) | inactive
N=c1oc2ccccc2cc1C(=O)Nc1ccccc1 | inactive
Cc1cc(Cl)ccc1N(CC(=O)NCc1ccccc1)S(C)(=O)=O | inactive
CC(=O)c1ccc(NC(=O)c2cc(CC(C)C)on2)cc1 | inactive
CN(CCS(=O)(=O)c1ccc(Cl)cc1)Cc1cccnc1 | inactive
O=C(COc1ccc(Br)cc1)N/N=C1/SCC(=O)N1Cc1ccccc1 | inactive
O=C(Nc1nnc(COc2ccc(Cl)cc2)s1)c1ccco1 | inactive
COC(=O)C(C)Oc1ccc2cc(-c3ccccc3)c(=O)oc2c1 (centres undefined) | inactive
O=C(NC(=S)N1CCN(C/C=C/c2ccccc2)CC1)c1ccco1 | inactive
COc1ccc(NC(=O)C(=O)NNC(=O)C(C)Oc2ccc(Cl)cc2Cl)cc1 (centres undefined) | inactive
C=CCN(CC=C)C(=O)Cc1ccc(F)cc1 | inactive
C=C(C)C1Cc2c(C)nn(-c3nc(C)cc(C)n3)c2C1 (centres undefined) | inactive
CCOC(=O)Cn1c(-c2ccccc2)ccc(C#N)c1=O | inactive
NCCNc1ccc([N+](=O)[O-])c2cccnc12 | inactive
CC(=O)Nc1ccc(OC(=O)c2ccc(Br)c([N+](=O)[O-])c2)cc1 | inactive
O=C1c2cccc3cc([N+](=O)[O-])cc(c23)C(=O)N1c1ccccc1O | inactive
O=c1cc(-c2ccccc2Cl)oc2ccc([N+](=O)[O-])c(O)c12 | inactive
O=[N+]([O-])c1cnc(Nc2ccc(Cl)cn2)c([N+](=O)[O-])c1 | inactive
Cc1ccc(OC(=O)c2sc3ncn(C)c(=O)c3c2C)cc1 | inactive
CC(C)CN1C(=O)/C(=C(/C#N)C(=O)NC2CCCCC2)c2ccccc21 | inactive
Cc1ccc(NC(=O)CO/N=C/c2ccccc2C)c(C)c1 | inactive
COc1cc2[nH]c(Cl)c([N+](=O)[O-])c2cc1OC | inactive
